Test results taken from PubChem BioAssay (EPA / NIEHS).
Active and inactive are the calls of the source. How the source made its calls: active means hit-call score of the fitted dose curve at least 0.9, where 1 is the maximum; inactive means score below 0.9.

How the values were obtained:
[1] = APR_HepG2_CellCycleArrest_24hr: Apredica 24-hour HepG2 Assay for Cell Cycle Arrest (AID 2282905); details: imaging, actives raise or lower the signal;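 further: cell cycle arrest scored as ratio of 2N to 4N nuclear DNA content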
Summary of the method: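 Compounds at 0.39–200 uM (0.5% DMSO) for 24 h, then fixed and Hoechst 33342 stained. Cell-cycle analysis of nuclear DNA content by high-content imaging, fitted bidirectionally versus DMSO.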

[2] = APR_HepG2_NuclearSize_24hr: Apredica 24-hour HepG2 Assay for Nuclear Size (AID 2282907); details: high-content imaging, actives raise or lower the signal
Summary of the method: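 HepG2 cells exposed 24 h to compounds at 0.39–200 uM (0.5% DMSO), fixed, Hoechst 33342 stained and imaged at 20x; nuclear diameter measured by automated image analysis, fitted bidirectionally against DMSO controls.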

[3] = APR_HepG2_CellLoss_24hr: Apredica 24-hour HepG2 Assay for Cell Loss (AID 2282908); details: high-content imaging;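 on AC50: fit in both directions so a hit may be cell loss or gain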
Summary of the method: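 HepG2 cells exposed 24 hr to 0.39–200 uM compound in duplicate at 0.5% v/v final DMSO. Cells fixed in 3.7% formaldehyde and Hoechst 33342-stained. Cell number came from nuclear imaging at 20x. Bidirectional fit versus DMSO.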

[4] = APR_HepG2_MicrotubuleCSK_24hr: Apredica 24-hour HepG2 Assay for Microtubule CSK Stabilty (AID 2282909); details: HepG2 microtubule cytoskeleton imaging, actives raise or lower the signal
Summary of the method: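 HepG2 cells were treated 24 hr with compound at 0.39–200 uM in duplicate (0.5% DMSO final), then fixed and permeabilized. Alpha-tubulin immunofluorescence was imaged by high-content microscopy, with bidirectional fitting against DMSO and taxol as positive control.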

[5] = APR_HepG2_MitoticArrest_24hr: Apredica 24-hour HepG2 Assay for Mitotic Arrest (AID 2282910); details: high-content imaging, actives raise or lower the signal
Summary of the method: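 HepG2 human liver cells were exposed to compounds at 0.39–200 uM (10 concentrations, duplicate) in 0.5% v/v DMSO for 24 hr, then fixed and immunostained for phospho-histone H3 with Hoechst 33342. Mitotic arrest came from HCS fluorescent imaging, fitted bidirectionally against DMSO.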

[6] = APR_HepG2_MitoMembPot_24hr: Apredica 24-hour HepG2 Assay for Mitochondrial Membrane Potential (AID 2282911); details: imaging, actives raise or lower the signal
Summary of the method: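 HepG2 cells exposed 24 h to 0.39–200 uM compounds in duplicate, 0.5% v/v DMSO final. MitoTracker Red CMXRos 250 nM loaded 30 min before formaldehyde fixation; high-content imaging at 20x, bidirectional fit versus DMSO.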

[7] = APR_HepG2_MitoMass_24hr: Apredica 24-hour HepG2 Assay for Mitochondrial Mass (AID 2282912); details: high-content imaging, actives raise or lower the signal
Summary of the method: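 HepG2 cells exposed 24 hr to 0.39–200 uM compound, 0.5% v/v DMSO, in duplicate. Stained before fixation with 250 nM MitoTracker Red CMXRos for 30 min, then imaged at 20x with Hoechst nuclei. Fitted in both directions against DMSO.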

[8] = APR_HepG2_p53Act_24hr: Apredica 24-hour HepG2 Assay for p53 Activation (AID 2282913); details: high-content imaging, actives raise or lower the signal;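 further: p53 protein immunofluorescence averaged per cell in HepG2 with Hoechst nuclei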
Summary of the method: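 HepG2 cells exposed 24 h to compounds at 0.39–200 uM in duplicate, 0.5% v/v DMSO final; fixed, permeabilized, stained with anti-p53 antibody and Hoechst 33342; fluorescence imaging; bidirectional curve fit versus DMSO.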

[9] = APR_HepG2_CellCycleArrest_72hr: Apredica 72-hour HepG2 Assay for Cell Cycle Arrest (AID 2282914); details: high-content imaging, actives raise or lower the signal
Summary of the method: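 HepG2 cells exposed 72 h in duplicate to 0.39–200 uM compound, 0.5% DMSO final. Formaldehyde-fixed, Hoechst 33342-stained nuclei imaged at 20x, six fields per well; DNA content per valid cell quantified by cell-cycle image analysis, bidirectional fit versus DMSO.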

[10] = APR_HepG2_CellLoss_72hr: Apredica 72-hour HepG2 Assay for Cell Loss (AID 2282915); details: high-content imaging
Summary of the method: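 HepG2 cells were exposed for 72 hr to compounds at 0.39–200 uM (ten concentrations, duplicate) in 0.5% v/v final DMSO. Nuclei were stained with Hoechst 33342 after 3.7% formaldehyde fixation, imaged at 20x, and counted; fits bidirectional versus DMSO.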

[11] = APR_HepG2_P-H2AX_72hr: Apredica 72-hour HepG2 Assay for H2AX Phosphorylation (AID 2282916); details: imaging, actives raise or lower the signal;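 further: phospho-histone H2A.x immunostain intensity per cell marking DNA damage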
Summary of the method: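 HepG2 cells treated 72 h at 0.39–200 uM, 0.5% DMSO final, duplicates. Formaldehyde-fixed, Triton-permeabilised, immunostained for phospho-H2A.x with Hoechst; fluorescence imaged at 20x, bidirectional fit versus DMSO.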

[12] = APR_HepG2_MitoMembPot_72hr: Apredica 72-hour HepG2 Assay for Mitochondrial Membrane Potential (AID 2282917); details: imaging, actives raise or lower the signal
Summary of the method: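 HepG2 cells exposed 72 h to compounds at 0.39–200 uM (0.5% v/v DMSO, duplicates); MitoTracker Red CMXRos 250 nM loaded 30 min before 3.7% formaldehyde fixation, imaged by HCS fluorescence. Bidirectional fit versus DMSO.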

[13] = APR_HepG2_MitoticArrest_72hr: Apredica 72-hour HepG2 Assay for Mitotic Arrest (AID 2282918); details: high-content imaging, actives raise or lower the signal
Summary of the method: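 HepG2 cells treated 72 h at 0.39–200 uM, 0.5% DMSO final; formaldehyde-fixed, stained with Hoechst 33342 and phospho-histone H3 antibody, imaged by high-content fluorescence; bidirectional fit versus DMSO.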

[14] = APR_HepG2_MicrotubuleCSK_72hr: Apredica 72-hour HepG2 Assay for Microtubule CSK Stabilty (AID 2282919); details: HepG2 microtubule cytoskeleton, high-content imaging, actives raise or lower the signal
Summary of the method: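 HepG2 human liver cells were dosed for 72 h at ten concentrations from 0.39 to 200 uM in duplicate (0.5% v/v DMSO final). Fixed, permeabilized cells were immunostained for alpha-tubulin (Cy5) with a Hoechst counterstain and imaged at 20x.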

[15] = APR_HepG2_P-H2AX_24hr: Apredica 24-hour HepG2 Assay for H2AX Phosphorylation (AID 2282920); details: high-content imaging, actives raise or lower the signal
Summary of the method: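 HepG2 cells dosed 24 h at 0.39–200 uM (10 points, duplicate, 0.5% DMSO final). Formaldehyde-fixed and permeabilized, then immunostained for phospho-H2A.x with Hoechst. Fluorescence quantified by high-content imaging, fitted bidirectionally versus DMSO.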

[16] = APR_HepG2_StressKinase_72hr: Apredica 72-hour HepG2 Assay for Stress Kinase (AID 2282921); details: HepG2 stress kinase (phospho-c-Jun) imaging, actives raise or lower the signal
Summary of the method: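 HepG2 cells treated 72 hr with 0.39–200 uM compound, 0.5% v/v DMSO, duplicate wells. After formaldehyde fixation and Triton permeabilization, stained with anti-phospho-c-Jun (1:500) and Cy3 secondary, imaged at 20x. Fitted in both directions against DMSO.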

[17] = APR_HepG2_StressKinase_24hr: Apredica 24-hour HepG2 Assay for Stress Kinase (AID 2282922); details: HepG2 stress kinase (phospho-c-Jun) imaging, actives raise or lower the signal
Summary of the method: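 HepG2 cells exposed 24 hr to compound at 0.39–200 uM (10 concentrations, duplicate), 0.5% v/v DMSO final. Fixed in 3.7% formaldehyde, permeabilized with Triton X-100, immunolabeled for phospho-c-Jun with Hoechst 33342; HCS fluorescence imaging, bidirectional fit versus DMSO.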

[18] = APR_HepG2_p53Act_72hr: Apredica 72-hour HepG2 Assay for p53 Activation (AID 2282923); details: high-content imaging, actives raise or lower the signal;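 further: average cellular p53 protein immunofluorescence intensity in HepG2 cells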
Summary of the method: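 HepG2 cells exposed 72 h to 0.39–200 uM in 0.5% DMSO, duplicates. Fixed, permeabilized cells immunostained for p53 (Cy5) with Hoechst; imaged at 20x, fluorescence analyzed bidirectionally against DMSO.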

[19] = APR_HepG2_MitoMass_72hr: Apredica 72-hour HepG2 Assay for Mitochondrial Mass (AID 2282924); details: high-content imaging, actives raise or lower the signal;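 further: MitoTracker Red CMXRos stain intensity per cell imaged as mitochondrial mass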
Summary of the method: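 HepG2 cells were exposed for 72 hr to compounds at 0.39–200 uM (ten concentrations, duplicate, 0.5% v/v DMSO final). Live cells were stained with 250 nM MitoTracker Red CMXRos for 30 min, then fixed in 3.7% formaldehyde and imaged by HCS fluorescence.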

[20] = APR_HepG2_NuclearSize_72hr: Apredica 72-hour HepG2 Assay for Nuclear Size (AID 2282925); details: high-content imaging, actives raise or lower the signal
Summary of the method: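 HepG2 cells were exposed to compounds at ten concentrations from 0.39 to 200 uM (duplicate, 0.5% DMSO final) for 72 hr. After fixation in 3.7% formaldehyde, nuclei were stained with Hoechst 33342 (2 ug/mL) and imaged at 20x.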

Measured: AC50

CCc1cc(SCc2sc(-c3ccc(C(F)(F)F)cc3)nc2CN2CCN(c3ccc(OC)cc3)CC2)ccc1OCC(=O)O
active: [3] 49.7 µM | [4] 48.5 µM | [5] 55.9 µM | [8] 84 µM | [10] 39.5 µM | [11] 48 µM | [12] 116 µM | [13] 45 µM | [15] 54.5 µM | [18] 59 µM | [19] 33.2 µM
inactive: [1] | [2] | [6] | [7] | [9] | [14] | [16] | [17] | [20]

COC(=O)c1c(Cl)c(Cl)c(C(=O)OC)c(Cl)c1Cl
inactive: [1] | [2] | [3] | [4] | [5] | [6] | [7] | [8] | [9] | [10] | [11] | [12] | [13] | [14] | [15] | [17] | [18] | [19] | [20]

CC[C@H]1OC(=O)[C@H](C)[C@@H](O[C@H]2C[C@@](C)(OC)[C@@H](O)[C@H](C)O2)[C@H](C)[C@@H](O[C@@H]2O[C@H](C)C[C@H](N(C)C)[C@H]2O)[C@](C)(O)C[C@@H](C)C(=O)[C@H](C)[C@@H](O)[C@]1(C)O
inactive: [1] | [2] | [3] | [4] | [5] | [6] | [7] | [8] | [9] | [10] | [11] | [13] | [14] | [15] | [17] | [18] | [19] | [20]

Cc1ccc(S(=O)(=O)O)cc1C
inactive: [1] | [2] | [3] | [4] | [5] | [6] | [7] | [8] | [9] | [11] | [12] | [13] | [14] | [15] | [17] | [18] | [20]
active: [10] 0.0391 µM | [19] 0.0391 µM

O=C(NS(=O)(=O)/C=C/c1ccccc1)c1ccc(F)cc1Cl
inactive: [1] | [2] | [3] | [4] | [5] | [6] | [7] | [8] | [9] | [10] | [12] | [13] | [14] | [15] | [16] | [17] | [18] | [19] | [20]

CCn1nc(Cc2ccccc2)cc1C1CCN(C[C@H]2C[C@H](N(C)[C@@H](C(=O)O)C(C)C)C[C@@H]2c2cccc(F)c2)CC1
active: [1] 46.3 µM | [10] 90.9 µM | [13] 113 µM
inactive: [2] | [3] | [4] | [5] | [6] | [7] | [8] | [9] | [11] | [12] | [14] | [15] | [17] | [18] | [19] | [20]

CCCN(C1CCN(C(=O)C2CCNCC2)CC1)[C@@H]1CCc2ccc(OC)cc2C1
inactive: [1] | [2] | [4] | [6] | [8] | [9] | [14] | [17] | [20]
active: [3] 100 µM | [5] 67.5 µM | [7] 100 µM | [10] 95 µM | [11] 64 µM | [13] 53 µM | [15] 80.8 µM | [18] 68.9 µM
